# Entries with a potency or affinity are not part of this list. The source made the active and inactive calls.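 How the source made its calls: active means cell killing, with a fitted active concentration at or below twice the top valid dose tested; inconclusive means flat curve with moderate cell loss, or an unreliable fit; inactive means effect in the rising direction, plus the rest.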
# Assay: loss of HEK293T viability via ATP – cell-based, plate reader, dry powder, set 10, cytotoxicity control, dose response (AID 743315)
# Conditions: CellTiter-Glo ATP luminescence, 72 h; series mostly up to 26 µM
row,SMILES,outcome
1,Cc1ccc(OCCn2c(=S)[nH]c3ccccc32)c(C)c1,inactive
2,Fc1ccccc1OCCn1c(=S)[nH]c2ccccc21,inactive
3,S=c1[nH]c2cc(Cl)ccc2n1CCOc1ccccc1,inactive
4,S=c1[nH]c2ccccc2n1CCOc1ccccc1,inactive
5,Cc1ccc(C(C)C)c(OCCn2c(=S)[nH]c3cccc(C)c32)c1,inactive
6,Cc1ccc(OCCn2cnc3ccccc32)cc1,inactive
7,Cc1ccc(C(C)C)c(OCCn2c(=S)[nH]c3cccc(F)c32)c1,inactive
8,Cc1cccc(OCCn2c(=S)[nH]c3cc(F)ccc32)c1,inactive
9,Cc1cccc(OCCn2c(=S)[nH]c3ccccc32)c1C,inactive
10,Cc1ccc(OCCn2c(=S)[nH]c3ccccc32)cc1,inactive
11,S=c1[nH]c2ccccc2n1CCOc1ccccc1Cl,inactive
12,O=c1[nH]c2ccccc2n1CCOc1ccccc1,inactive
13,Cc1ccc(C(C)C)c(OCCn2c(=S)[nH]c3ccc(F)cc32)c1,inactive
14,Cc1cccc(OCCn2c(=S)[nH]c3c(F)cccc32)c1,inactive
15,Fc1cccc(OCCn2c(=S)[nH]c3ccccc32)c1,inactive
16,Cc1cccc(OCCn2c(=S)[nH]c3ccc(C(F)(F)F)cc32)c1,inactive
17,Fc1cccc2c1[nH]c(=S)n2CCOc1ccccc1,inactive
18,Cc1cccc(OCCn2c(=S)[nH]c3cc(C(F)(F)F)ccc32)c1,inactive
19,CC(C)c1ccccc1OCCn1c(=S)[nH]c2ccccc21,inactive
20,Cc1ccc(OCCn2cnc3ccccc32)c(C(C)C)c1,inactive
21,Cc1ccc(C(C)C)c(OCCn2c(=S)[nH]c3cccc(Cl)c32)c1,inactive
